These results are taken from PubChem BioAssay AID720565 (National Center for Advancing Translational Sciences (NCATS), 2013).

Results filed as inconclusive are left out. A number with no mark means an inactive call. Calls of active or inactive are those of the source. Calls come from the whole dose curve; as a rule, active = well fitted activation curve with a large enough effect; inconclusive = small, poorly fitted or top-dose-only effect; inactive = no such curve, though single readings can be large or run the other way.
Potency is the fitted concentration of half-maximal effect.

The nature of the assay: qHTS for small molecules that induce genotoxicity in ELG1 expressing cells: Confirmatory Assay for Cherry-picked Compounds. For activation: % of control where 0% means no effect. Note: nearly all actives have a fitted effect of over 35% in size. The note with it: ELG1-luciferase reporter cells, luminescence, 16 h; series mostly up to 46.1 µM; activation: at the top concentration. The method in brief: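 Cells carrying the ELG1-luciferase reporter were exposed to compound for 16 hr at 37 C, 5% CO2, at 2,000 cells per well. Rise in luciferase activity, read with ONE-Glo after 30 min at room temperature, indicates genotoxic stress.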
Regarding `COc1cccc2c1C(=O)/C(=C\c1ccc(N(C)C)cc1)C2`, the Potency was 3.15 µM (active).
As for `COc1cc2cc(C)c(SCC(=O)N3CCOCC3)nc2cc1OC`, the “activation” value is 2.87%.
Same read-out and setting: the same measure for `Cc1ccccc1NC(=O)CSc1nc2ccccc2o1`: 23.9%.
For `c1nc(CCO[C@H]2CCCCO2)cc2cc3c(cc12)OCO3`, the Potency is 0.281 µM (active).
For the compound `O=C(CSc1nnc(Cc2ccccc2)o1)Nc1ccc(Br)cn1`, the “activation” value is -11.1%.
In the case of `O=c1c2ccccc2oc2c1ccc1ccccc12`, the Potency was 15.8 µM (active).
`CC(C)CN(C)c1ccc(/C=C2\C=Cc3ccccc32)cc1`: the Potency is 14.1 µM (active).
The same measure, in the same setting: the same measure for `O=C(NC1CCCC1)c1cc(-c2cccs2)on1`: 15.8 µM (active).
Same read-out and setting: the same measure for `COc1cccc(NC(=O)CSc2nnc(-c3ccc(C)cc3)o2)c1`: 14.1 µM (active).
Still for that read-out and setting: the figure for `O=C(NOCc1ccccc1)c1ccccc1` is 8.88 µM (active); for `CCn1c(C)cc(C(=O)COC(=O)c2cccnc2SC)c1C` it is 9.96 µM (active).
Consider `O=C(CSc1nnc(-c2ccc(O)cc2)o1)Nc1ccccc1Br`, for which the Potency is 14.1 µM (active).
On the same count and under the same terms, the same measure for `C(=C\c1nc2ccccc2s1)/c1ccc2c(c1)OCO2`: 0.141 µM (active).
On the same count and under the same terms, the same measure for `COc1ccc(-c2cnc(-c3cccnc3)o2)cc1`: 15.8 µM (active).
Still for that read-out and setting: the figure for `CC(=NNC(=O)c1cccs1)c1ccc2c(c1)OCCO2` is 14.1 µM (active); for `Cc1nc(Nc2nc3ccccc3o2)nc2c1CCCC2` it is 0.706 µM (active).
Turning to `CN(Cc1ccco1)c1ncnc2ccc(-c3cccc(Cl)c3)cc12`, the “activation” value was -10.7%.
On to `O=C(/C=C/C#Cc1cccc(NS(=O)(=O)c2ccccc2)c1)NO`, for which the Potency was 3.15 µM (active).
In the case of `O=C1CCc2cc(NS(=O)(=O)c3ccccc3)cc3c2N1CCC3`, the “activation” value is 12.5%.
In the case of `Nc1ccc(/C=C/c2ccc3cccnc3c2)cc1`, the Potency was 0.5 µM (active).
`Cc1sc(NC(=O)c2ccco2)c(C(c2cccnc2)N2CCN(c3ccc(F)cc3)CC2)c1C` (configuration not stated): the “activation” value was -16.3%.
On the same count and under the same terms, the figure for `Cc1cc2cc3c(cc2nc1SCC(=O)N1CCOCC1)OCO3` is -9.39%.
